# Experimental data as given in PubChem BioAssay (Tox21).
# Records with an inconclusive call do not appear. Values without a mark were called inactive. Calls follow the shape of the full dose curve.
# Experiment: qHTS assay to identify small molecule agonists or antagonists of the thyroid stimulating hormone receptor (TSHR) signaling pathway - wild type cell line counter screen (AID 1259384)
# Details: HEK293 wild type, cAMP HTRF counter-screen, active compounds read high; series mostly up to 92.4 µM; cAMP activity change: at the top concentration
# Excerpt: U.S. Tox21 Program National Center for Advancing Translational Sciences [NCATS] NIH Chemical Genomics Center [NCGC] U.S. Environmental Protection Agency [EPA] National Institutes of Environmental Health Sciences [NIEHS] National Toxicology Program [NTP] U.S. Food and Drug Administration [FDA] Tox21 Assay Overview: TSHR is the receptor for thyrotropin (thyroid stimulating hormone or TSH), a member of the glycoprotein hormone family. TSH is released by the anterior pituitary gland and is the main regulator of thyroid gland growth and development. Upon binding circulating thyrotropin, a G-protein signal cascade activates adenylyl cyclase and […] cAMP concentration is increased. cAMP is a key second messenger involved extensively in cellular signal transduction pathways associated with the majority of G-protein coupled receptors (GPCRs). The activation of these GPCRs by neurotransmitters, lipids, nucleotides, peptides and hormones results in the activation or the inhibition of plasma membrane-bound adenylate cyclase through heterotrimeric G-proteins. A cell-based TSHR-Hek293 assay can be used to identify TSHR agonists. To eliminate the false positive compounds identified from screening a cell-based TSHR-Hek293 cell line, cAMP assay in a wild type Hek293 cells was used as a counter screening.
# Tox21 Assay Protocol Summary: Hek293 cells (wild type) were dispensed at 800 cells/4 uL/well in 1536-well white plates using a Multidrop dispenser. After the assay plates were incubated at a 37 C/5% CO2 incubator for 18 hrs, 23 nL of compounds dissolved in DMSO, positive controls or DMSO only was transferred to the assay plate by a pin tool, followed by 1 ul medium containing Ro20-1724. After 30 min of incubation at room temperature, 2.5 ul/well of cAMP-d2 and 2.5 ul/well of anti-cAMP-cryptate were added respectively into the assay plates using a Flying Reagent Dispenser. The plates were incubated at room temperature for 1 hr. The fluorescence intensity in the plates was measured using an Envision plate reader. Each test compound was measured at 15 concentrations and in triplicates.
# % is scaled to controls: 0 for no effect and ±100 for the full control effect.
row,Compound,cAMP activity change
1,COc1cc(C)ccc1C(C)C,-1.45%
2,CCN(CC)CC1CCCCN1CC(=O)N1c2ccccc2C(=O)Nc2cccnc21 (stereo not given),3.58% [at 42.5 µM]
3,CN(CC1(C)CCCO1)S(=O)(=O)c1ccc(Cl)c(S(N)(=O)=O)c1 (stereo not given),-0.369% [at 42.5 µM]
4,c1ccc(CN(CC2=NCCN2)c2ccccc2)cc1,5.28% [at 42.5 µM]
5,CCc1nnc(NS(=O)(=O)c2ccc(N)cc2)s1,1.83% [at 42.5 µM]
6,CC/C=C\CCOC(=O)C(C)C,-3.71%
7,OCc1ccccc1O,-6.71% [at 42.5 µM]
8,CCCS(=O)c1ccc2nc(NC(=O)OC)[nH]c2c1 (stereo not given),-1.85% [at 42.5 µM]
9,C=O,0.724%
10,NCCC(O)(P(=O)(O)O)P(=O)(O)O,2.17% [at 42.5 µM]
11,Cc1nc(-c2ccccn2)ncc1C(=O)Nn1cc(C)c2cc(F)ccc21,-3.71%
12,O=Cc1ccc(F)c(Br)c1,6.29%
13,C1CSCCS1,2.54%
14,CN1C(=O)CC(c2ccccc2)C1=O (stereo not given),-1.67% [at 42.5 µM]
15,CCCC(CCC)(C(=O)OCC)C(=O)OCC,-2.1% [at 42.5 µM]
16,CC(C)S,1.22%
17,CC(C)C(=O)OCC(C)(C)C(O)C(C)C (stereo not given),0%
18,O=[N+]([O-])c1nccn1CO[C@@H](CO)[C@H](O)CO,0.921% [at 42.5 µM]
19,Nc1ccc2ccccc2c1S(=O)(=O)O,1.63%
20,Clc1cccc(-c2cc(Cl)cc(Cl)c2)c1,-6.39%

row,Compound,cAMP activity change
1,C[C@]12C(=O)OC(=O)[C@H]1[C@H]1C=C[C@@H]2C1,-2.89%
2,CCCCNc1ccc(C(=O)OCCN(CC)CC)cc1,2% [at 42.5 µM]
3,CCC1(C)NC(=O)NC1=O (stereo not given),2.76%
4,CC1=CC(=O)CC(C)(C)C1=O,3.57%
5,CCCNC(C)C(=O)Nc1c(C)csc1C(=O)OC (stereo not given),-1.11% [at 42.5 µM]
6,CCCNC(C)(C)COC(=O)c1ccccc1,-4.66% [at 42.5 µM]
7,CCCOCCC,0.0157%
8,Cc1cccc(C)c1NC(=O)CN1CCCCCC1,-6.05% [at 42.5 µM]
9,C/C(=N\O)[C@@H](C)NCC(C)(C)CN[C@H](C)/C(C)=N/O,0.59% [at 42.5 µM]
10,CCOC(=O)CS,7.11%
11,Cc1onc(-c2ccccc2)c1C(=O)Cl,-0.398% [at 42.5 µM]
12,CCCCCCCCCC/C=C/C#N,-0.0353%
13,O=C1C=CC(=O)O1,-2.08%
14,CN(C)CCOc1ccccc1Cc1ccccc1,5.31% [at 42.5 µM]
15,CCCc1c2oc(C(=O)O)cc(=O)c2cc2c(=O)cc(C(=O)O)n(CC)c12,-1.49% [at 42.5 µM]
16,CCCOc1ccc2c(c1)CC[C@@H]1[C@@H]2CC[C@]2(C)C(OC)CC[C@@H]12 (stereo not given in full),-5.07% [at 42.5 µM]
17,CC[C@H]1CC[C@H](NCc2cc3c(cc2OC)[C@H]2C[C@H]2C(=O)N3C)[C@H](c2ccccc2)N1,-2.17%
18,C=CC1CO1 (stereo not given),0.285%
19,CN1CCN(C2=Nc3cc(F)ccc3Cc3ccccc32)CC1,2.33% [at 42.5 µM]
20,NNS(=O)(=O)c1ccc(Oc2ccc(S(=O)(=O)NN)cc2)cc1,3%
